Laboratory results published in PubChem BioAssay (EPA / NIEHS).
“And” between values parts separate entries of the source, which are not always exact repeats. Equal entries are not always repeated. Inconclusive results are not listed. The source made the active and inactive calls. Rule for the calls: active = hit-call score of the fitted dose curve at least 0.9, where 1 is the maximum; inconclusive = response in the unintended direction; inactive = score below 0.9.

Target: human Opioid Receptor Delta 1 (Opiate D1), OPRD1 (gene 4985) (UniProt P41143)
Sequence (P41143 whole entry, looked up): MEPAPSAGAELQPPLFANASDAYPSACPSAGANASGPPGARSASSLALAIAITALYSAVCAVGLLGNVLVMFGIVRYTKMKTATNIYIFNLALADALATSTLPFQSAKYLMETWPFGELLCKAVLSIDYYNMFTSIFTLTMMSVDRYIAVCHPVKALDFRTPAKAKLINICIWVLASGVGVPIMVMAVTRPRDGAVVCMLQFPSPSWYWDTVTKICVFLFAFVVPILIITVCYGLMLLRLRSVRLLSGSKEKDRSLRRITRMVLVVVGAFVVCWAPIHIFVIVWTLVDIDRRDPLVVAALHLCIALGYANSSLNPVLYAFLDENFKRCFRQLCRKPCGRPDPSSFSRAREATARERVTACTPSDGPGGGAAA
Assay: NVS_GPCR_hOpiate_D1: NovaScreen (NVS) G Protein-Coupled Receptor Assay for human Opioid Receptor Delta 1 (Opiate D1) (AID 2283280)
Description: NVS_GPCR_hOpiate_D1 is a biochemical, single-readout assay that uses extracted gene-proteins from CHO in a cell-free assay. Measurements were taken 1 hour after chemical dosing in a 96-well plate.NVS_GPCR_hOpiate_D1 is one of one assay component(s) measured or calculated from the NVS_GPCR_hOpiate_D1 assay. It is designed to make measurements of radioligand binding, a form of binding reporter, as detected with scintillation counting signals by Filter-based radiodetection technology.Data from the assay component NVS_GPCR_hOpiate_D1 was analyzed into 1 assay endpoint. This assay endpoint, NVS_GPCR_hOpiate_D1, was analyzed in the positive analysis fitting direction relative to DMSO as the negative control and baseline of activity. Using a type of binding reporter, loss-of-signal activity can be used to understand changes in the binding as they relate to the gene OPRD1. Furthermore, this assay endpoint can be referred to as a primary readout, because the performed assay has only produced 1 assay endpoint. To generalize the intended target to other relatable targets, this assay endpoint is annotated to the gpcr intended target family, where the subfamily is rhodopsin-like receptor.
Binding assays used specific radioligands (tritiated, iodinated) with non-radioactive competitive displacement ligands in agonist or antagonist protocols (as indicated) and various reference compounds and inhibitors to titrate specific binding to receptors and transporters. Most enzyme assays (CYPs, kinases, phosphatases, proteases, HDACs) used recombinant protein and specific substrates (fluorescence mostly, some colorimetric and radioactive) and inhibitors, followed by a biochemical separation of substrate and product. All assays for the biochemical HTS were initially run in duplicate at a single concentration (10 uM for CYP450 assays and 25 uM for all others). […] Each assay was run with positive and negative controls, and concurrent controls on every plate. The follow-up (secondary) screen tested active chemical-pairs in concentration series, as well as a few additional assays not tested in the primary screen, some selected negative inactives, and several cases re-run in the concentration series for confirmatory purposes.

| Compound | AC50 |
| --- | --- |
| CC(=O)[O][Hg][c]1ccccc1 | 0.848 µM (active) |
| C=C(C)C(=O)[O][Sn]([CH2]CCC)([CH2]CCC)[CH2]CCC | 0.761 µM (active) |
| CC(C)(C)CC(C)(C)c1ccc(O)cc1 | 8.28 µM (active) |
| O=C(O)C(F)(F)C(F)(F)C(F)(F)C(F)(F)C(F)(F)C(F)(F)C(F)(F)C(F)(F)C(F)(F)C(F)(F)F | 10.7 µM (active) |

Target: human Purinergic Receptor P2Y, P2RY1 (gene 5028) (UniProt P47900)
Sequence (P47900 whole entry, looked up): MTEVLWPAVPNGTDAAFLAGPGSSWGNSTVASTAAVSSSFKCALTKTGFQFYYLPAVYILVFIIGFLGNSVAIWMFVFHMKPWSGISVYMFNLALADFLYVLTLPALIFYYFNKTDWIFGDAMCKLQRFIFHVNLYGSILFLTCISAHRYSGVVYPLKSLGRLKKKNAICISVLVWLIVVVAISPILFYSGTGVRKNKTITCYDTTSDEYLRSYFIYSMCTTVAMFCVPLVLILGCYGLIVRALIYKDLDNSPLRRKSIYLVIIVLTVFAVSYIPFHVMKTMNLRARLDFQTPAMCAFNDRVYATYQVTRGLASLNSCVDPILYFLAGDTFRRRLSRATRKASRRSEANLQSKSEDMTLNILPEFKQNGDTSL
Assay: NVS_GPCR_hPY2: NovaScreen (NVS) G Protein-Coupled Receptor Assay for human Purinergic Receptor P2Y (AID 2283281)
In short: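 Cell-free radioligand binding using U937-derived protein, 1 h after dosing, filter-based scintillation counting. Screened in duplicate at 25 uM; actives rerun as concentration-response up to 50 uM; loss of signal versus DMSO.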

| Compound | AC50 | outcome |
| --- | --- | --- |
| CC(=O)[O][Hg][c]1ccccc1 | 5.96 µM (active) | – |
| CC(C)(C)CC(C)(C)c1ccc(O)cc1 | – | inactive |
| COP(=S)(OC)Oc1ccc(Sc2ccc(OP(=S)(OC)OC)cc2)cc1 | – | inactive |

Target: human Thromboxane A2 Receptor (TXA2), TBXA2R (gene 6915) (UniProt P21731)
Sequence (P21731 whole entry, looked up): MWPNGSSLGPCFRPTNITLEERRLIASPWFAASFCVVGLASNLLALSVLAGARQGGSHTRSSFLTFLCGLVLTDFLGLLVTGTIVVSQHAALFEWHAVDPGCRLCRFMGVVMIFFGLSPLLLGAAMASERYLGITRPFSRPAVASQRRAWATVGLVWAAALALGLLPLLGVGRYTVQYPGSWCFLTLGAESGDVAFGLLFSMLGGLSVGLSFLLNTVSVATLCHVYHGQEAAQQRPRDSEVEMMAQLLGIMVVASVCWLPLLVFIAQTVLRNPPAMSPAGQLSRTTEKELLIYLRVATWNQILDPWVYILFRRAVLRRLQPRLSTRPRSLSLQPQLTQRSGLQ
Assay: NVS_GPCR_hTXA2: NovaScreen (NVS) G Protein-Coupled Receptor Assay for human Thromboxane A2 Receptor (TXA2) (AID 2283282);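 note: actives reduce bound radioligand signal relative to DMSO baseline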
In short: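 Cell-free radioligand binding on membrane protein from human platelets; radioligand displacement read by filter-based scintillation counting after 1 h. Primary screen in duplicate at 25 uM, actives then run in concentration series; loss of signal versus DMSO.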

| Compound | AC50 | outcome |
| --- | --- | --- |
| CC(=O)[O][Hg][c]1ccccc1 | 5.62 µM (active) | – |
| C=C(C)C(=O)[O][Sn]([CH2]CCC)([CH2]CCC)[CH2]CCC | 5.96 µM (active) | – |
| N#CCc1ccc(Cl)cc1 | – | inactive |
| CCNc1nc(NC(C)(C)C)nc(SC)n1 | – | inactive |
| CC(C)(C)CC(C)(C)c1ccc(O)cc1 | 43.7 µM (active) | – |
| COc1ccc(OC)c(C=O)c1 | – | inactive |
| CCSC(C)CC1CC(=O)C(C(CC)=NOC/C=C/Cl)=C(O)C1 (centres undefined) | 3.42 µM (active) | – |
| COP(=S)(OC)Oc1ccc(Sc2ccc(OP(=S)(OC)OC)cc2)cc1 | 25 µM (active) | – |
| O=C(O)C(F)(F)C(F)(F)C(F)(F)C(F)(F)C(F)(F)C(F)(F)C(F)(F)C(F)(F)C(F)(F)C(F)(F)F | – | inactive |
| C(=NC1CCCCC1)=NC1CCCCC1 | 2.87 µM (active) | – |
| CCCCCCCCC(=O)NCc1ccc(O)c(OC)c1 | – | inactive |

Target: human Orphanin, Opioid Related Nociceptin Receptor 1 (ORL1), OPRL1 (gene 4987) (UniProt P41146)
Sequence (P41146 whole entry, looked up): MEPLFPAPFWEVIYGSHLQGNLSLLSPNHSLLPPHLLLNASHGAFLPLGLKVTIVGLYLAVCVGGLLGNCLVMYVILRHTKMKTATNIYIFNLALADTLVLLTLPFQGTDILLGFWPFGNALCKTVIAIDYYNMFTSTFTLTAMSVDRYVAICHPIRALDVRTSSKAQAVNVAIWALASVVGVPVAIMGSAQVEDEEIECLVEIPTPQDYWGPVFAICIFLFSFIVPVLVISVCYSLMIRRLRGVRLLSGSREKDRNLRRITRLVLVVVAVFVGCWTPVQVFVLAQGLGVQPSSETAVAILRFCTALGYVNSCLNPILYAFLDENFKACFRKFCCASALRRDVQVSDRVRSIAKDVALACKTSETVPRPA
Assay: NVS_GPCR_hORL1: NovaScreen (NVS) G Protein-Coupled Receptor Assay for human Orphanin, Opioid Related Nociceptin Receptor 1 (ORL1) (AID 2283283)
In short: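 Filter-based radioligand displacement with receptor extracted from HEK293 cells, read 1 hour after dosing by scintillation counting. Duplicate single-point screen at 25 uM; qualifying chemicals then run in concentration-response to 50 uM, analysed relative to DMSO.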

| Compound | AC50 | outcome |
| --- | --- | --- |
| CC(=O)[O][Hg][c]1ccccc1 | 0.473 µM (active) | – |
| C=C(C)C(=O)[O][Sn]([CH2]CCC)([CH2]CCC)[CH2]CCC | 1.39 µM (active) | – |
| Clc1ccc(C2(Cn3cncn3)CC(Br)CO2)c(Cl)c1 (centres undefined) | – | inactive |

Target: mouse Cholecystokinin, CCK1 Receptor (CCKA), Cckar (gene 12425) (UniProt O08786)
Sequence (O08786 whole entry, looked up): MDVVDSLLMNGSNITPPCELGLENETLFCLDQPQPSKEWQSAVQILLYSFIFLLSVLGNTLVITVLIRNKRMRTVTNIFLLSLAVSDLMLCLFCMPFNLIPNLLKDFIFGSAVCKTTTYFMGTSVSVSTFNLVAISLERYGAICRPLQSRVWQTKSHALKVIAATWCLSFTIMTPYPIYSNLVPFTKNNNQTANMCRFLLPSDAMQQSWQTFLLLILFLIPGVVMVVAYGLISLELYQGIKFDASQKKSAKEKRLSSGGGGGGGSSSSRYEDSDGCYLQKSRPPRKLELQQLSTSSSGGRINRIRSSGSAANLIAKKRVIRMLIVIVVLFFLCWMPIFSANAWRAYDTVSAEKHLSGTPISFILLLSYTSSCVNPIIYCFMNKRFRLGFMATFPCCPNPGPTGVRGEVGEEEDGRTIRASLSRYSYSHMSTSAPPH
Assay: NVS_GPCR_mCCKAPeripheral: NovaScreen (NVS) G Protein-Coupled Receptor Assay for mouse Cholecystokinin, CCK1 Receptor (CCKA) (AID 2283285)
In short: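 Radioligand competitive displacement on mouse pancreatic membranes, 2 h incubation; filter-based scintillation counting, loss of signal versus DMSO. Single-concentration screen at 25 uM in duplicate, actives retested in concentration-response up to 50 uM.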

| Compound | AC50 | outcome |
| --- | --- | --- |
| CC(=O)[O][Hg][c]1ccccc1 | 1.65 µM (active) | – |
| C=C(C)C(=O)[O][Sn]([CH2]CCC)([CH2]CCC)[CH2]CCC | 0.281 µM (active) | – |
| CC(C)(C)CC(C)(C)c1ccc(O)cc1 | 12 µM (active) | – |
| O=C1C2(Cl)C3(Cl)C4(Cl)C(Cl)(Cl)C5(Cl)C3(Cl)C1(Cl)C5(Cl)C24Cl (centres undefined) | – | inactive |

Target: rat Serotonin, 5-Hydroxytryptamine Receptor 1 (5HT1), Non-Selective Binding, Htr1a (gene 24473) (UniProt P19327)
Sequence (P19327 whole entry, looked up): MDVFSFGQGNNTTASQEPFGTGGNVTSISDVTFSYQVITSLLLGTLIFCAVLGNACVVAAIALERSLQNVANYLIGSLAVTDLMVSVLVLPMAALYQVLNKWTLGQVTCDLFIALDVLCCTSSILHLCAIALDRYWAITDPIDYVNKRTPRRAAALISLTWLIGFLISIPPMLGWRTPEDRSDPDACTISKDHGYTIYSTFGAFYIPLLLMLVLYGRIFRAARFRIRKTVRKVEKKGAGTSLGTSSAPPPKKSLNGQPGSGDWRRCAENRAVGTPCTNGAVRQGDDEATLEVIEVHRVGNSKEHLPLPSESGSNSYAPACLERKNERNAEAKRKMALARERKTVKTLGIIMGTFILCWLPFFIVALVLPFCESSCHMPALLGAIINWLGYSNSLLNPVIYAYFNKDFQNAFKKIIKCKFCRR
Assay: NVS_GPCR_r5HT1_NonSelective: NovaScreen (NVS) G Protein-Coupled Receptor Assay for rat Serotonin, 5-Hydroxytryptamine Receptor 1 (5HT1), Non-Selective Binding (AID 2283286)
In short: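 Rat cortical membranes, radioligand displacement, 1 h incubation, read by filter scintillation. Primary screen in duplicate at 25 uM. Hits (e.g. ≥30% inhibition) went to concentration-response up to 50 uM, fitted as loss of binding versus DMSO.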

| Compound | AC50 | outcome |
| --- | --- | --- |
| CC(=O)[O][Hg][c]1ccccc1 | 16.4 µM (active) | – |
| CCN1CCC2(CC1)COc1cc3c(cc12)N(C(=O)c1ccc(-c2ccc(-c4nnc(C)o4)cc2C)cc1)CC3 | – | inactive |
| C=C(C)C(=O)[O][Sn]([CH2]CCC)([CH2]CCC)[CH2]CCC | 18 µM (active) | – |
| CCC(=O)C(CC(C)N(C)C)(c1ccccc1)c1ccccc1 (centres undefined) | – | inactive |
| COc1cc(-c2ccc(N)c(OC)c2)ccc1N | 11.8 µM (active) and 12.6 µM (active) | – |

System: rabbit Platelet Activating Factor Receptor (PAF), gene 100354046
Assay: NVS_GPCR_rabPAF: NovaScreen (NVS) G Protein-Coupled Receptor Assay for rabbit Platelet Activating Factor Receptor (PAF) (AID 2283287)
In short: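 Rabbit platelet membrane preparation; radioligand displacement read by filter-based scintillation counting 1 h after dosing, loss of signal versus DMSO. Primary screen in duplicate at 25 uM, actives followed up in concentration series.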

| Compound | AC50 |
| --- | --- |
| CC(=O)[O][Hg][c]1ccccc1 | 38.4 µM (active) |
| CCN1CCC2(CC1)COc1cc3c(cc12)N(C(=O)c1ccc(-c2ccc(-c4nnc(C)o4)cc2C)cc1)CC3 | 12.5 µM (active) |
| C=C(C)C(=O)[O][Sn]([CH2]CCC)([CH2]CCC)[CH2]CCC | 6.61 µM (active) |

Target: rat Adrenergic, Alpha 1, Non-selective Receptor (Adra1), Adra1a (gene 29412) (UniProt P43140)
Sequence (P43140 whole entry, looked up): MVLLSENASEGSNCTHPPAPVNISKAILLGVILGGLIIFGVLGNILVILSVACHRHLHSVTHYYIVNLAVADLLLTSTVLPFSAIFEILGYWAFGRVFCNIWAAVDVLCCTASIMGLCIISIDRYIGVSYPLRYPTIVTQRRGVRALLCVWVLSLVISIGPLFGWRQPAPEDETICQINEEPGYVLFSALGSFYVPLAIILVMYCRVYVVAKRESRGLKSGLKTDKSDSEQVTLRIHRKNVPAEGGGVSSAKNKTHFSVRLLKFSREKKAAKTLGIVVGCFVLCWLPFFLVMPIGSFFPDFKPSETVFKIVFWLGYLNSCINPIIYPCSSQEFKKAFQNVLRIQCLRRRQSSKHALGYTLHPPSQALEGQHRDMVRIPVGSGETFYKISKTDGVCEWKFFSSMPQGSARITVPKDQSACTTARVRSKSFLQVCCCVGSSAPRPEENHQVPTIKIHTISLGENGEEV
Assay: NVS_GPCR_rAdra1_NonSelective: NovaScreen (NVS) G Protein-Coupled Receptor Assay for rat Adrenergic, Alpha 1, Non-selective Receptor (Adra1) (AID 2283289)
In short: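 Rat forebrain membranes; radioligand displacement read by filter-based scintillation counting 1 h after dosing. Primary screen in duplicate at 25 uM; hits (e.g. ≥30% inhibition) rerun as concentration–response to 50 uM max. Fitted versus DMSO.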

| Compound | AC50 | outcome |
| --- | --- | --- |
| CC(=O)[O][Hg][c]1ccccc1 | 18.8 µM (active) | – |
| CCN1CCC2(CC1)COc1cc3c(cc12)N(C(=O)c1ccc(-c2ccc(-c4nnc(C)o4)cc2C)cc1)CC3 | 11.9 µM (active) | – |
| C=C(C)C(=O)[O][Sn]([CH2]CCC)([CH2]CCC)[CH2]CCC | 6.86 µM (active) | – |
| CCC(=O)C(CC(C)N(C)C)(c1ccccc1)c1ccccc1 (centres undefined) | 18.1 µM (active) | – |
| COc1cc(-c2ccc(N)c(OC)c2)ccc1N | – | inactive |

Target: human Opioid Receptor Mu (Opiate Mu), OPRM1 (gene 4988) (UniProt P35372)
Sequence (P35372 whole entry, looked up): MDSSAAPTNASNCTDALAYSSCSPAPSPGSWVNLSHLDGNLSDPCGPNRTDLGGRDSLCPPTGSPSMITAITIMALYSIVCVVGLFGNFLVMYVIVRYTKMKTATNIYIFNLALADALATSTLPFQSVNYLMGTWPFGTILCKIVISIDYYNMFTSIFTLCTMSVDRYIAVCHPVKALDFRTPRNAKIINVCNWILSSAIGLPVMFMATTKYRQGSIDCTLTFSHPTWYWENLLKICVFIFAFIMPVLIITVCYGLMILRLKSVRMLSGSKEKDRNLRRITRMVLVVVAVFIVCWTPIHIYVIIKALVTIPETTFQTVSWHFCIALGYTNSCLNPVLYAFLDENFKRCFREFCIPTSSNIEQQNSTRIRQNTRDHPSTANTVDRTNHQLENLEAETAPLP
Assay: NVS_GPCR_hOpiate_mu: NovaScreen (NVS) G Protein-Coupled Receptor Assay for human Opioid Receptor Mu (Opiate Mu) (AID 2283290);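 note: hits lower bound tracer signal versus DMSO meaning displacement of the ligand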
In short: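 Here, radioligand binding to CHO-extracted receptor was measured after 2.5 h using filter-based scintillation detection. Initial single-concentration screening used 25 uM in duplicate with plate controls; confirmed actives went to concentration-response testing.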

| Compound | AC50 | outcome |
| --- | --- | --- |
| CC(=O)[O][Hg][c]1ccccc1 | 0.0908 µM (active) | – |
| C=C(C)C(=O)[O][Sn]([CH2]CCC)([CH2]CCC)[CH2]CCC | 0.653 µM (active) | – |
| CC(C)(C)CC(C)(C)c1ccc(O)cc1 | 16.7 µM (active) | – |
| Nc1ncc([N+](=O)[O-])s1 | 17.6 µM (active) | – |
| O=C(OC1CCCCC1)c1ccccc1C(=O)OC1CCCCC1 | – | inactive |
| O=C(O)C(F)(F)C(F)(F)C(F)(F)C(F)(F)C(F)(F)C(F)(F)C(F)(F)C(F)(F)C(F)(F)C(F)(F)F | 12.4 µM (active) | – |
| O=C(Nc1ccc2[nH]ccc2c1)c1cc2cc(F)ccc2n1Cc1cccc(F)c1 | – | inactive |
| CCOP(=S)(OCC)SCSP(=S)(OCC)OCC | – | inactive |
| CC(C)(C)c1cc(O)ccc1O | – | inactive |
| O=C1C2(Cl)C3(Cl)C4(Cl)C(Cl)(Cl)C5(Cl)C3(Cl)C1(Cl)C5(Cl)C24Cl (centres undefined) | 1.63 µM (active) and 2.66 µM (active) and 1.08 µM (active) | – |
| ClC1=C(Cl)[C@]2(Cl)[C@H]3[C@H]([C@H]4C=C[C@H]3C4)[C@@]1(Cl)C2(Cl)Cl | – | inactive |
